The record followed here is PubChem BioAssay AID1851 (National Center for Advancing Translational Sciences (NCATS), 2009).

“And” between values parts separate entries of the source, which are not always exact repeats. Equal values may be shown once. The whole screen tested about 16,000 compounds, of which about 2,600 (16%) were called active. About 20% were inconclusive and are not listed. Calls follow the shape of the dose curve; as a rule, active = well fitted curve in the direction sought with a large enough effect; inconclusive = small, poorly fitted or top-dose-only effect, or effect the other way; inactive = no such curve, though single readings can be large or run the other way. Only a sample is shown.

For orientation: AC50 means the concentration at which the activity in the assay is half-maximal.
% is scaled to controls: 0 for no effect and ±100 for the full control effect.

For this assay, the target named is Cytochrome P450 2D6 (Homo sapiens) (UniProt P10635). In words: Cytochrome panel assay with activity outcomes. As to conditions: recombinant CYP, pro-luciferin dealkylation, luminescence, p450-cyp2d6; series mostly up to 57.1 µM; activity, negative = inhibition: at the top concentration.
Chain of Cytochrome P450 2D6 (Homo sapiens) (P10635 whole entry, looked up): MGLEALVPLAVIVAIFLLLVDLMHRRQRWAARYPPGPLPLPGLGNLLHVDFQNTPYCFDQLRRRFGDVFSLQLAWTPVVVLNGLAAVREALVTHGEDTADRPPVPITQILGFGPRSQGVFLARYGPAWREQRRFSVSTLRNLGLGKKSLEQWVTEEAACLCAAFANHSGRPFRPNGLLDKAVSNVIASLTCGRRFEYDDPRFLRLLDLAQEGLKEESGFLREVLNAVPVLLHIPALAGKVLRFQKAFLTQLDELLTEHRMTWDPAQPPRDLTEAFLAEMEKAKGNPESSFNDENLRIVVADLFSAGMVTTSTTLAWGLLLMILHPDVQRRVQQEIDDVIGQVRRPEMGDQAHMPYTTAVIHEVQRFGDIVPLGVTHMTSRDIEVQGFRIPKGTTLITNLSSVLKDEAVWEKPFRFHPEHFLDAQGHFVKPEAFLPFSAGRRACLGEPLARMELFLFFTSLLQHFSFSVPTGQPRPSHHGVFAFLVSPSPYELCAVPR
Regarding `COC(=O)c1c(NC(=O)Cn2cc([N+](=O)[O-])cn2)sc2c1CCC2`, the “activity, negative = inhibition” value was 4.71% (inactive).
On the same count and under the same terms, as for `O=c1c(-c2ccc(F)cc2)nc2cnc(N3CCOCC3)nc2n1C[C@H]1CCCO1`, the figure is 1.02% (inactive); as for `COc1ccc(Cc2nnc(NC(=O)c3cccc([N+](=O)[O-])c3C)s2)cc1`, 15.9% (inactive).
Still for that read-out and setting: the figure for `COc1cc(OC)c2c(c1Cl)O[C@@]1(C2=O)[C@H](C)CC(=O)C[C@@H]1OC` is 12.5% [at 25.6 µM] (inactive); for `COCCn1c(=O)c(-c2cc(F)cc(F)c2)nc2cnc(Oc3ccccc3)nc21` it is 2.61% (inactive); for `CSc1nc2c(c(C(F)(F)F)n1)CC(C)CC2` (stereo unspecified) it is -28.2% (inactive).
Still for that read-out and setting: the figure for `CSc1nc(N)c2ncn([C@@H]3O[C@@H](COP(=O)(O)OP(=O)(O)O)[C@@H](O)[C@H]3O)c2n1` is -2.12% (inactive).
For the molecule `COc1ccc(N2C(=O)NC(NC(=O)c3ccncc3)(C(F)(F)F)C2=O)cc1` (stereo unspecified), the “activity, negative = inhibition” value was 4.25% (inactive).
Turning to `Cc1nc(SCC(=O)Nc2c(C)n(C)n(-c3ccccc3)c2=O)nc(C)c1C`, the “activity, negative = inhibition” value was 5.71% (inactive).
Still for that read-out and setting: the figure for `N[C@@H](CSCc1ccccc1)C(=O)O` is -7.04% [at 11.4 µM] (inactive).
Turning to `CC(C(=O)NC1CCCC1)N(C(=O)c1ccc(-c2ccccc2)[nH]1)c1ccccc1F` (stereo unspecified), the “activity, negative = inhibition” value is -20.3% (inactive).
On the same count and under the same terms, as for `Cc1cc(=O)[nH]c2ccccc12`, the figure is 0.998% (inactive); as for `Cc1cccc(NS(=O)(=O)c2c(C)n[nH]c2C)c1`, -0.85% (inactive); as for `N/N=C1/CC(=O)NC(=O)N1`, -6.83% [at 11.4 µM] (inactive).
`O=C(CSc1ccc(Cl)cc1)Nc1ccc(N2CCN(C(=O)c3ccc(Cl)cc3)CC2)cc1`: the “activity, negative = inhibition” value was -21.1% (inactive).
As to `Nc1nc(Cl)nc2c1ncn2[C@@H]1O[C@@H](CO)[C@@H](O)[C@H]1O`, the “activity, negative = inhibition” value is -1.08% (inactive).
Regarding `CN(C)C(=O)c1ccc(-c2cncnc2NCCN2CCOCC2)cc1`, the “activity, negative = inhibition” value was -9.47% (inactive).
The same measure, in the same setting: as for `CC(C)[C@@H](OCc1ccccc1)[C@H](C)/C=N\OC[C@@H](O)[C@@H]1O[C@@H]2OC(C)(C)O[C@@H]2[C@H]1O`, the figure is 15.3% [at 11.4 µM] (inactive); as for `COc1ccc2c(c1[N+](=O)[O-])CCC/C2=N/OC(=O)c1ccccc1SC`, -3.18% (inactive).
With `COc1ccc(-n2cnc3sc(-c4ccccc4)cc3c2=O)cc1`, the AC50 result was “inactive”.
Consider `COc1ccc(/C=N/NC(=O)CCCC(=O)NC2CCCCC2)cc1`, for which the “activity, negative = inhibition” value was 16.3% (inactive).
Still for that read-out and setting: as for `CCOc1cc(CNc2ccc(OC)cc2)cc(Br)c1OCC(=O)NC(C)(C)C`, the figure is -20.5% (inactive); as for `Cc1cc(C)c(C#N)c(SCC(=O)c2ccc(Cl)cc2Cl)n1`, -16.8% (inactive); as for `CSc1nnc(-c2cc3c(-c4ccccc4)nn(C)c3s2)n1C`, 0.173% (inactive).
Still for that read-out and setting: as for `O=c1cnc2cnc(Oc3cccc(Cl)c3)nc2n1C1CC1`, the figure is -8.64% (inactive).
On to `CCOc1cc(CN2CCN(c3ccc(C(C)=O)cc3)CC2)ccc1OC`, for which the “activity, negative = inhibition” value was -1.52% (inactive).
Still for that read-out and setting: as for `CO[C@H]1COC(=O)C/C=C\[C@H](C)[C@@H](OC)COC(=O)[C@H](Cc2ccccc2)NC(=O)C/C=C\[C@@H]1C`, the figure is -13.7% [at 11.4 µM] (inactive); as for `CCN1C(=O)/C(=C/C=C2/SCCN2C)SC1=S`, -9.1% (inactive).
Consider `COc1cccc(Nc2ncc3nc(-c4ccccc4)c(=O)n(C)c3n2)c1`, for which the “activity, negative = inhibition” value is -5.78% (inactive).
For the molecule `Cc1ccc(C)n1N1C(=O)/C(=C\c2ccc(Cl)cc2)SC1=S`, the “activity, negative = inhibition” value was -11.4% (inactive).
`CC1(C)C(=O)NC2=C1C(=O)C(=O)c1ccccc12`: the AC50 was 2.51 µM (active).
With `COc1ccc(C(=O)N/N=C2/C(=O)c3c(C)cc(C)cc3CC2(C)C)cc1`, the activity, negative = inhibition was -4.67% [at 11.4 µM] (inactive).
As for `O=C(CSc1ccccc1)Nc1ccc(N2CCN(c3ccccc3)CC2)c(F)c1`, the “activity, negative = inhibition” value is -5.65% (inactive).
With `Cc1cc(-c2n[nH]c(=S)o2)c(C)n1-c1ccccc1`, the “activity, negative = inhibition” value was -6.27% (inactive).
For `CN1[C@@H]2CC[C@H]1CC(OC(c1ccccc1)c1ccccc1)C2` (stereo partly specified), the AC50 was 2 µM (active) and 1.26 µM (active).
In the case of `O=C(OCCCN1CCCCC1)c1ccc(O)cc1`, the half-maximal activity concentration (AC50) was 5.62 µM (active).
Regarding `COc1ccc(C[C@H](N)C(=O)N[C@@H]2[C@H](O)[C@H](n3cnc4c(N(C)C)ncnc43)O[C@@H]2CO)cc1`, the activity, negative = inhibition was 2.91% [at 25.6 µM] (inactive).
On the same count and under the same terms, as for `O=C1CCCN1CC(O)CS(=O)(=O)c1ccccc1` (stereo unspecified), the figure is -0.283% (inactive).
Take `O=C(Nc1ccc2ccccc2c1)c1onc2c1CCCC2`: the “activity, negative = inhibition” value was -9.53% (inactive).
For `CN(CCc1ccccn1)Cc1ccc(Cl)cc1Cl`, the concentration at half-maximal activity (AC50) is 0.355 µM (active).
On to `CC(=O)NCCNc1ncnc2ccc(-c3ccc4c(c3)OCO4)cc12`, for which the AC50 was 10 µM (active).
On to `CCOC(=O)c1cnc(N(C)C)nc1SC(=N)N`, for which the “activity, negative = inhibition” value was -3.04% [at 11.4 µM] (inactive).
`COc1cccc(-c2cncnc2-n2ccnc2)c1`: the AC50 is 12.6 µM (active).
On the same count and under the same terms, as for `O=C(CN1CCN(Cc2ccccc2)CC1)N1CCCc2c1c(=O)oc1ccc(O)cc21`, the figure is 12.6 µM (active).
Take `O=C1c2ccccc2C(=O)C1c1ccccc1`: the “activity, negative = inhibition” value was -1.66% [at 25.6 µM] (inactive).
`O=C(Nc1cccc2cccnc12)[C@@H]1[C@@H](C(=O)O)[C@H]2CC[C@@H]1O2`: the activity, negative = inhibition is 5.88% [at 11.4 µM] (inactive).
